Only some compounds are listed: those with a hit (about 11% of all), similar ones and a draw of the others.
HPGD block = HPGD (human) dehydrogenase inhibition | P15428 | purified HPGD, NADH fluorescence kinetic, PGE2 substrate | Potency, µM, inactives show at the top dose activity change, negative = inhibition, hits mostly inhibitors | hit rate 4.3% among 150,000 | AID 894; active means well fitted inhibition curve with a large enough effect, not every such curve was filed as active; inconclusive means small, poorly fitted or top-dose-only effect, or another doubt; inactive means no such curve, though single readings can be large or run the other way; further: potency means the concentration at half of the fitted maximal effect
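NADH formation kinetics: reaction with 30 uM PGE2 and 1 mM NAD+ (final), 20 nM enzyme, Tris-HCl pH 8 with Tween 20, after 15 min compound preincubation at room temperature. Fluorescence change, last versus first of five reads.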
PNC assembly inh = inhibitors of perinucleolar compartment assembly. PC3M PTB-GFP, PNC prevalence imaging, 16 h; hits give low values. activity change (PNC), negative = inhibition, % at 10 µM. hit rate 3.1% among 140,000;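 active means readout at or below -70, meaning at least 70% loss of cells showing the perinucleolar compartment, a nuclear body marking cancer cells; inconclusive means readout between -30 and a set limit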;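 further: plate controls were DMSO wells for no effect and camptothecin positive control wells for full effect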
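PC3M cells stably expressing PTB-GFP, 750–1000 cells/well, treated 16 h at 37 °C with compound (23 nl of library stock), in duplicate. After paraformaldehyde fixation and Hoechst stain, imaged at 20x; PNC prevalence scored by image analysis.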
ALOX12 inhib = blocks human 12-lipoxygenase activity; Potency, µM (doses to about 57.1 µM), inactives show at the highest dose activity change, negative = inhibition, actives largely listed as inhibitors; P18054; hit rate 0.12% among 150,000; purified 12-hLO, xylenol orange hydroperoxide absorbance; further: potency means the concentration at half of the fitted maximal effect; nearly all actives have a fitted effect of over 55% in size
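150 nM 12hLO, 25 mM Hepes pH 7.0 + 0.01% Triton X-100; cpd preinc 15 min RT; 40 uM arachidonic acid, 30 min RT; Fe-XO 30 min; A573/A405 ratio as read-out.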
IMPase Li inh = IMPase inhibition in cells with lithium potentiation | CHO-M1 cells, IP1 TR-FRET (IP-One), carbachol + lithium | Potency, µM (top dose mostly 59.4 µM), inactives show at the highest dose activity, negative = IMPase inhibition, most hits filed as inhibitors | hit rate 0.35% among 210,000;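 further: IP1 builds up when IMPase is blocked and the TR-FRET signal falls; potency means the concentration at half of the fitted maximal effect; plate controls were basal vehicle for no effect and high inhibitor control for full effect; nearly all actives have a fitted effect of over 50% in size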
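Steps: plate 2000 CHO-M1 cells per well and culture 16–30 h; add compound and lithium; incubate 30 min, 37C; add d2-IP1 tracer and Eu cryptate anti-IP1 antibody in lysis buffer; read after 10 min at room temperature.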
IMPase cell inh = membrane-permeable compound that blocks inositol monophosphatase. CHO-M1 cells, IP1 accumulation, HTRF TR-FRET ratio. inhibition (IP1 accumulation), % at 46.1 µM. 120,000 tested, under 10 active. AID 901; active means well fitted curve in the direction sought with a large enough effect in the signal ratio, not every such curve was filed as active; inconclusive means small, poorly fitted or top-dose-only effect, or a change in a side signal; inactive means no such curve, though single readings can be large or run the other way; the % refers to the signal ratio;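 further: cells stimulated with carbachol in lithium chloride buffer; plate controls were DMSO basal wells for no effect and reference inhibitor wells for full effect; higher means more IMPase inhibition seen as more IP1 and lower FRET ratio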
Target sequence (P97697 whole entry, looked up): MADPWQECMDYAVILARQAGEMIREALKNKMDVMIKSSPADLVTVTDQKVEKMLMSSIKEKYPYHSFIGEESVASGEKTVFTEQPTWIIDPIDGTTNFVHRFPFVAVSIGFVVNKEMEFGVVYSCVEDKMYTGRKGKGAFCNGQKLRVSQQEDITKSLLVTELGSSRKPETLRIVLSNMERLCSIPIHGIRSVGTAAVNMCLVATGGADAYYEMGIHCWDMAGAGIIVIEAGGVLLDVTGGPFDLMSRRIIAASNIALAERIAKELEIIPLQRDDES
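Seeded CHO-M1 cells were dosed with compound at up to 46 uM, stimulated with carbachol for 30 min, then lysed in IP-One detection reagents. Higher IP1 lowers the TR-FRET signal.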
ALDH1A1 block = ALDH1A1 (human) enzyme inhibition; P00352; Purified ALDH1A1, NADH fluorescence, propionaldehyde substrate; Potency, µM (highest dose often 75.3 µM), inactives show at the highest dose activity, negative = inhibition, actives largely listed as inhibitors; hit rate 7.3% among 220,000; active means well fitted inhibition curve with a large enough effect, not every such curve was filed as active; inconclusive means small, poorly fitted or top-dose-only effect, or another doubt; inactive means no such curve, though single readings can be large or run the other way;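 further: potency means the concentration at half of the fitted maximal effect; plate controls were no enzyme wells and a reference inhibitor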
Target sequence (P00352 whole entry, looked up): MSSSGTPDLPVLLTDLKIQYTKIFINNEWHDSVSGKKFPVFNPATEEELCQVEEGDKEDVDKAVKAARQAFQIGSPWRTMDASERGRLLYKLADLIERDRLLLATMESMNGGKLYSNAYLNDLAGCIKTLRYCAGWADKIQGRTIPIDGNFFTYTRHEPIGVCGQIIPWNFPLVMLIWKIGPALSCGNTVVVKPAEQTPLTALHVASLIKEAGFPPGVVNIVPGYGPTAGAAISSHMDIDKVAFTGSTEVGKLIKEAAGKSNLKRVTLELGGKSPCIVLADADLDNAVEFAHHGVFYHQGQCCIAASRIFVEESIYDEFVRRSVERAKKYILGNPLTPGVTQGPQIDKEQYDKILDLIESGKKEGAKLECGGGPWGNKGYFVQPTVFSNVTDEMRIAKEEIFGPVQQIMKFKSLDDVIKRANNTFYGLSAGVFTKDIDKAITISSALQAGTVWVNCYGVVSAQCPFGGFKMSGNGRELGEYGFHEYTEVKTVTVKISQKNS
An asterisk follows results filed as active; ? = inconclusive; nt = not tested or not shown; ! = a repeat was not active; [ ] = another dose, or the depositor's remark. Unless noted, the call rests on the fitted dose curve; in most records, active means well fitted curve in the direction sought with a large enough effect; inconclusive means small, poorly fitted or top-dose-only effect, or another doubt; inactive means no such curve, though single readings can be large; an effect the other way counts as inactive or inconclusive. Unless noted, on the % scale 0 is the no-effect control and ±100 the full control effect.

SMILES	HPGD block	PNC assembly inh	ALOX12 inhib	IMPase Li inh	IMPase cell inh	ALDH1A1 block
O=C(COC(=O)c1cnc(Cl)c(Cl)c1)NCc1ccc2c(c1)OCO2	-3%	8	-1%	-7%	5	2.2µM*
CN(C)c1ccc(N2C(=O)CSC2=S)cc1	-16%	-9	-5%	9%	nt	2.2µM*
O=C(NCc1ccccc1)c1ccc2c(c1)OCCO2	?	0	-4%	-3%[38.3 µM]	8	9%
CC1CCC/C(=C\Nc2ccc(C(=O)O)cc2)C1=O (centres undefined)	nt	nt	nt	-5%	nt	14µM*
CCOC(=O)N1CCN(C(=O)COc2cc(C)c(Cl)c(C)c2)CC1	nt	nt	nt	-8%	nt	5%
N#CC(c1ccccc1)c1ccc2c(C(F)(F)F)cc(C(F)(F)F)nc2n1 (centres undefined)	-11%	7	3%	24%[38.3 µM]	17	22µM*
CCN=C1S/C(=C\c2ccc(O)c(OCC)c2)C(=O)N1CC	-16%	75	-6%	10%	nt	?
COc1cccc(-c2cncnc2Nc2ccccc2)c1	nt	nt	nt	-5%	nt	-3%
O=C(/C=C/c1ccco1)NC(=S)Nc1cccc([N+](=O)[O-])c1	18µM*	?	-29%	2%	nt	0%
COc1ccc(CCN2C(=O)CC(NNc3ccc([N+](=O)[O-])cc3)C2=O)cc1OC (centres undefined)	nt	nt	nt	5%	nt	10µM*
CC1CC(C)CN(C(=O)c2ccc3c(=O)n(Cc4ccc5c(c4)OCO5)c(=S)[nH]c3c2)C1 (centres undefined)	16µM*	?	-18%	-17%[38.3 µM]	11	1.4µM*
O=C(Cn1nc(-c2ccc(F)cc2)ccc1=O)Nc1ccc(C(=O)NC2CC2)cc1	28µM*	37	3%	-1%[38.3 µM]	4	5%
COCCN1C(=O)/C(=C/c2ccc(N3CCCC3)cc2)SC1=S	nt	nt	nt	6%	nt	-6%
CCN(CC)C(=O)N1c2ccccc2C=Cc2ccccc21	0%	-105*	0%	6%[38.3 µM]	7	11%
CC(C)c1ccccc1NC(=O)c1ccco1	7%	-96*	-12%	-6%[38.3 µM]	-1	-8%
CN(CCO)C(=O)CCC(=O)Nc1ccc(S(N)(=O)=O)cc1	-8%	-127*	1%	-25%[38.3 µM]	-6	1%
Oc1ccccc1-c1cc(-c2cccc(F)c2)n[nH]1	-29%	?	?	3%[38.3 µM]	8	6%
CCN(CC)S(=O)(=O)c1cccc(-c2n[nH]c(=S)n2/N=C/c2ccc(OC)cc2)c1	16µM*	17	-6%	8%	nt	?
CCOC(=O)N1CCC(N2C(=O)c3ccccc3C2Nc2ccccc2)CC1 (centres undefined)	-1%	7	3%	2%[38.3 µM]	-7	?
Cc1cc(C)n2nc(SCC3COc4ccccc4O3)nc2n1 (centres undefined)	7.1µM*	5	-2%	6%[38.3 µM]	-5	-4%
O=C(O)c1ccc(C2Nc3ccccc3-c3nnc(SCc4ccc(Cl)cc4)nc3O2)cc1 (centres undefined)	nt	nt	nt	nt	11	nt
COc1cc(S(=O)(=O)N(Cc2cccnc2)Cc2ccco2)ccc1-n1cnnn1	-4%	39	-5%	0%[38.3 µM]	7	?
c1ccc(Cn2nnc3c(N4CCCC4)ncnc32)cc1	-11%	-22	-1%	-7%[38.3 µM]	-5	?
CNC(=O)Cn1nc(-c2ccc(Cl)cc2)c2ccccc2c1=O	nt	nt	nt	nt	-6	nt
O=S(=O)(NC1CCCCC1)c1cccc(-c2nnc(-c3ccccc3)o2)c1	18µM*	35	-8%	12%[38.3 µM]	0	?
SMILES	HPGD block	PNC assembly inh	ALOX12 inhib	IMPase Li inh	IMPase cell inh	ALDH1A1 block
Cn1c(-c2sc3cc(C(F)(F)F)cnc3c2-c2cccs2)n[nH]c1=S	nt	nt	nt	6%	nt	?
N/C(=N\OC(=O)N1c2ccccc2Sc2ccccc21)c1ccccc1	18µM*	?	-25%	1%	11	8%
COc1ccc(NN=Nc2nc3c([nH]2)c(=O)n(C)c(=O)n3C)cc1	nt	nt	nt	nt	nt	8.9µM*
Cc1nc(Nc2cccc(C(C)O)c2)c2nnn(Cc3ccccc3F)c2n1 (centres undefined)	nt	nt	nt	6%	nt	4.5µM*
Cc1ccc(S(=O)(=O)N(CC(=O)Nc2ccc3c(c2)OCO3)c2ccc(C)c(Cl)c2)cc1	nt	nt	nt	nt	0	nt
O=C(CSc1nc(-c2ccco2)cc(C(F)(F)F)n1)Nc1ccc(C(=O)N2CCCCC2)cc1	0.56µM*	-16	-1%	27%[38.3 µM]	8	14µM*
CCOC(=O)/C=C/C(=O)OCC(=O)Nc1ccc(OC)c(Cl)c1	-12%	38	-3%	4%	nt	?
COCCNc1nc(CSc2ccccc2)nc2sc(C)c(C)c12	nt	-86*	-3%	nt	9	?
CCOC(=O)/C(C#N)=C/c1ccc(OC(=O)c2ccccn2)cc1	-15%	10	-6%	-1%	1	8.9µM*
CC1CCN(C(=O)c2cc3ccccc3c(=O)o2)CC1	25µM*	-8	-3%	2%	nt	1%
COC(=O)C1=C(C)N(Cc2ccccc2)C(=O)N[C@H]1c1ccccc1	-2%	41	-7%	2%	nt	7.9µM*!
O=C(/C=C/c1ccc(Cl)cc1Cl)NCCSCc1ccccc1	14µM*	?	-4%	7%	nt	-10%
C/C(CC(=O)Nc1ccc2c(c1)OCO2)=N\NC(=O)OC(C)(C)C	nt	nt	nt	3%	nt	-1%
CCCN1CC(CSC)C[C@H]2c3cccc4[nH]cc(c34)C[C@H]21 (some centres undefined)	-8%	nt	1%	4%	nt	-2%
COC(=O)Nc1nc(-c2ccccc2)c(C(=O)c2ccc(Cl)cc2)s1	-3%	-102*	4%	26%[38.3 µM]	-6	-4%
C=CCSc1nc(-c2ccc3c(c2)OCO3)cc(C(F)(F)F)c1C#N	?	-96*	-12%	?	-1	?
CCc1c(C)sc(NC(=S)Nc2nc(C)cc(C)n2)c1C(=O)OC	nt	nt	nt	14%	nt	?
COc1ccc(C(C)=O)cc1CSc1nnc(Nc2ccccc2)s1	25µM*	4	-4%	6%	nt	?
N#Cc1c(NC(=O)c2ccccc2)sc2c1CCC2	?	-9	-1%	?	-6	?
Cc1cc(/C=C(\C#N)C(=O)Nc2ccccc2)c(C)n1-c1ccc(C(=O)O)cc1	nt	nt	nt	nt	nt	1µM*
O=C(c1cnccn1)N1CCC2(CCCN(c3ccncc3)C2)CC1	0%	nt	-2%	19%	nt	4%
O=C(NCC1CCCO1)C1CC(c2ccccc2Cl)=NO1 (centres undefined)	20µM*	-23	8%	-10%[38.3 µM]	8	10%
O=C(N/N=C/c1cn[nH]c1-c1ccccc1)c1ccco1	nt	nt	nt	0%	nt	?
COc1ccccc1CN1CCCC2(CCN(C(C)=O)CC2)C1	-2%	nt	-1%	17%	nt	-13%

Compound activity from PubChem BioAssay.
